# A selection: hits, their analogues and other compounds. The true share with any hit is near 13%.
# G9a inh = qHTS Assay for Inhibitors of Histone Lysine Methyltransferase G9a | AID 504332, 2011 | 350,000 compounds, 8.8% hits | Potency, µM (top dose mostly 102 µM), for the others: top-dose activity, negative = inhibition, hits mostly inhibitors | G9a H3K9 monomethylation, AlphaScreen, 2 h; further: potency means the concentration at half of the fitted maximal effect; on the % scale 0 is the no-effect control and ±100 the full control effect; nearly all actives have a fitted effect of over 75% in size
# Target sequence (Q96KQ7 913-1193 limits assumed): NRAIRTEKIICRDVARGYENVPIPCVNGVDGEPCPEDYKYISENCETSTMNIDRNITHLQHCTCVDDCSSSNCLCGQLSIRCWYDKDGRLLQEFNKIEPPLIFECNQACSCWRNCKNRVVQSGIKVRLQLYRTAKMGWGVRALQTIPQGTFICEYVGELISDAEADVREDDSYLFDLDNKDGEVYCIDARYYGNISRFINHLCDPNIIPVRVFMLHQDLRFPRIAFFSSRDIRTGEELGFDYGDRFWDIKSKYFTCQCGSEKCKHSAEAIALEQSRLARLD
#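 AlphaScreen detection with an anti-monomethyl H3K9 antibody quantified product after a 2 h room-temperature reaction containing 500 nM biotinylated H3K9 peptide, 20 µM SAM and 20 nM enzyme, which had been preincubated 15 min with compound.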
# Sfp PPTase inh = qHTS Assay for Inhibitors of Bacillus subtilis Sfp phosphopantetheinyl transferase (PPTase); 4'-phosphopantetheinyl transferase ffp (Bacillus subtilis), Q9F4F7; Biochemical Sfp PPTase activity, qHTS; Potency, µM, for inactives: largest response in the series, negative = inhibition, most hits filed as inhibitors; 310,000 compounds, 3.5% hits; AID 1490, 2009;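 further: the enzyme is Sfp with the accession as filed and its product quenches rhodamine fluorescence; potency means the concentration at half of the fitted maximal effect; 0% = enzyme reaction without inhibitor and -100% = no enzyme wells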
#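 Fluorescence-quenching assay: 15 nM Sfp-PPTase preincubated 15 min at room temperature with compound, then 5 uM rhodamine-CoA and 12.5 uM BHQ-2-labelled YbbR peptide added. Fluorescence (ex 525/em 598 nm) read at start and after 30 min; difference gives rate.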
# miR-21 act = qHTS Assay for Modulators of miRNAs and/orActivators of miR-21; HeLa miR-21 FLuc reporter, luciferase, 48 h; 340,000 tested, under 10 active; Potency, µM (doses to about 38.3 µM), without a hit: at the top dose activity change, positive = activation, actives largely listed as activators; AID 2288, 2010;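 further: % of control where 0% means no effect; miR-21 action dims this reporter so a rising signal means less miR-21 action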
#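 HeLa miR-21-FLuc reporter line, endogenous miR-21; 2000 cells/well in DMEM/10% FBS; compound titration up to ~40uM final, 48 h, 37 degree Celsius; luciferase detection reagent, 15 min lysis, CCD luminescence.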
# KDM4E inh = qHTS Assay for Inhibitors of Human Jumonji Domain Containing 2E (JMJD2E); JMJD2E catalytic domain, FDH-coupled NADH fluorescence (FDH is formaldehyde dehydrogenase); Potency, µM (doses to about 57.1 µM), inactives show at the top dose activity change, negative = inhibition, most hits filed as inhibitors; Lysine-specific demethylase 4E (Homo sapiens), B2RXH2; 230,000 compounds, 1.6% hits; active means well fitted inhibition curve with a large enough effect, not every such curve was filed as active; inconclusive means small, poorly fitted or top-dose-only effect, or another doubt; inactive means no such curve, though single readings can be large or run the other way;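 further: potency means the concentration at half of the fitted maximal effect; 0% = wells with enzyme and -100% = buffer wells without enzyme; nearly all actives have a fitted effect of over 50% in size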
# ALDH1A1 inh = qHTS Assay for Inhibitors of Aldehyde Dehydrogenase 1 (ALDH1A1); Aldehyde dehydrogenase 1A1 (Homo sapiens), P00352; Potency, µM (highest dose often 75.3 µM), inactives show at the top dose activity, negative = inhibition, most hits filed as inhibitors; Purified ALDH1A1, NADH fluorescence, propionaldehyde substrate; 220,000 compounds, 7.3% hits; active means well fitted inhibition curve with a large enough effect, not every such curve was filed as active; inconclusive means small, poorly fitted or top-dose-only effect, or another doubt; inactive means no such curve, though single readings can be large or run the other way;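 further: potency means the concentration at half of the fitted maximal effect; plate controls were no enzyme wells and a reference inhibitor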
# Target sequence (P00352 whole entry, looked up): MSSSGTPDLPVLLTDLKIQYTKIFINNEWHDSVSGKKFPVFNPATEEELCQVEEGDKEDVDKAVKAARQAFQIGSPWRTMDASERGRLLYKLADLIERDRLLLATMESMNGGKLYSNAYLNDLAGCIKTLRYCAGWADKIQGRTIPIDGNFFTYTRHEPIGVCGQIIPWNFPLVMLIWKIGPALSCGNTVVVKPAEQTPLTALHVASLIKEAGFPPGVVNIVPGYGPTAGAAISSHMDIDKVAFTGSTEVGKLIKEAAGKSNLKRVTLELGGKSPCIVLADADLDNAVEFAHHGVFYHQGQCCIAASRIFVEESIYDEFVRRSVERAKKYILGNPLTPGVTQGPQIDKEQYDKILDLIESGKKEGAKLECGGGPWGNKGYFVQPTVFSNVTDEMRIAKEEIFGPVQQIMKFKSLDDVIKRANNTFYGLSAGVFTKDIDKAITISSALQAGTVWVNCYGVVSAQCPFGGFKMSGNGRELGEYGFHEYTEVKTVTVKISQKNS
# Lamin A splicing = qHTS Assay for Modulators of Lamin A Splicing; HeLa LMNA splicing GFP/RFP minigene ratio, 48 h; Potency, µM (titrated, usually from 46.1 µM), for the others: at the highest dose ratio change, negative = inhibition, hits mostly inhibitors; 200,000 compounds, 0.01% hits; AID 1487, 2009; active means well fitted inhibition curve with a large enough effect in the signal ratio, with a control signal flat, not every such curve was filed as active; inconclusive means small, poorly fitted or top-dose-only effect, or effect the other way, or a change in a side signal; the % refers to the signal ratio; further: potency means the concentration at half of the fitted maximal effect; on the % scale 0 is the no-effect control and ±100 the full control effect
#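 S3 HeLa cells stably expressing lamin A-EGFP splicing minigene plus DsRed2, 600 cells/well, 48 h compound exposure at 37C. Laser-scanning cytometry; analysed as GFP (500-530 nm)/RFP (575-640 nm) total intensity ratio; 0.5% DMSO vehicle.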
# Active calls of the source: *; ? = inconclusive; / = no result given; [ ] = dose if it differs, or a comment. Unless noted, the call rests on the fitted dose curve; in most records, active means well fitted curve in the direction sought with a large enough effect; inconclusive means small, poorly fitted or top-dose-only effect, or another doubt; inactive means no such curve, though single readings can be large; an effect the other way counts as inactive or inconclusive.
SMILES,G9a inh,Sfp PPTase inh,miR-21 act,KDM4E inh,ALDH1A1 inh,Lamin A splicing
CCC(=O)N1c2ccc(S(=O)(=O)CCC(=O)Nc3ccc(OC)cc3OC)cc2CC1C (configuration not stated),40µM*,-12%,-4%,/,/,/
CC(C)COC(=O)CNc1n[nH]c(=S)[nH]c1=O,-8%[12.7 µM],?,-2%,-5%,-15%,16%
Cc1ccc(CN=c2c([N+](=O)[O-])nn(-c3ccc4c(c3)OCCO4)n2O)cc1,?,-8%,-68%,1%,-10%,-6%
COc1ccc(/C=C/c2c(-c3ccc(OC)cc3)sc3ccc(N4CCOCC4)cc23)cc1,-20%,6%,0%,/,/,/
Cc1ccc(-c2csc(NC(=O)c3ccc(F)cc3)c2C(=O)O)cc1,-41%,13%,15%,/,/,/
CCOc1ccc2nc(NC(=O)c3nc(SCc4ccccc4F)ncc3Cl)sc2c1,5%[59 µM],/,1%,/,/,/
COCCCNc1ncnc2c1sc1nc(-c3ccco3)c3c(c12)CC(C)(C)OC3,-40%,?,-11%,?,/,/
CCc1ccc(/C([O-])=C(/C(=S)NCCN2CCOCC2)[n+]2ccccc2)cc1,25µM*,45µM*,-8%,-2%,?,/
Cc1c(N/N=C(\C#N)C(=O)c2ccccc2)c(=O)n(-c2ccccc2)n1C,?,-10%,20%,2%,?,?
Cc1c(OCc2nn[nH]n2)ccc2c(-c3ccccc3)cc(=O)oc12,50µM*,-9%,-8%,?,16µM*,-4%
COc1ccc(C(=O)C2CCCN(C(=O)C3=CCCC3)C2)c(C)c1 (configuration not stated),17%[12.7 µM],12%,2%,-3%,?,28%[46 µM]
CCOc1ccc(CCNC(=O)c2cc3c(-c4ccccc4F)nn(C)c3s2)cc1OCC,-11%[59 µM],/,?,/,/,/
COCCCn1c(=O)c2ccccc2n(Cc2ccccc2)c1=O,6.3µM*,-19%,0%,/,/,/
O=C(CCCn1c(=O)[nH]c2ccc(Br)cc2c1=O)NCc1ccc(Cl)cc1,-21%,3%,-6%,-2%,-12%,-27%[46 µM]
CCC(=O)Nc1ccc2nc(SCc3ccccc3)sc2c1,-4%[59 µM],/,-59%,/,/,23%[46 µM]
COc1ccc(-c2nc3ccccc3o2)cc1NC(=O)C(C)(C)Oc1ccc(Br)cc1,-20%[59 µM],/,-2%,/,/,/
CC1CCC(C(C)C)C(OC(=O)CSc2nc(N)cc(=O)[nH]2)C1 (configuration not stated),-15%,10%,-5%,-3%,4.5µM*,9%
CC1=C(C(=O)OC2CCCC2)C(c2ccccc2Cl)CC(=O)N1 (configuration not stated),4%[59 µM],/,9%,/,/,/
CCN=c1scc(C)n1/N=C/c1cc(Br)c(O)c(Br)c1,10µM*,?,1%,?,?,?
Cc1ccc(-n2c(C)cc(C(=O)OCC(=O)N(C)C3CCS(=O)(=O)C3)c2C)cc1 (configuration not stated),50µM*,-17%,-14%,-2%,1%,-12%
COc1ccc(NC(=S)NCc2ccc(S(N)(=O)=O)cc2)c(OC)c1,7.1µM*,32µM*,-8%,3%,?,-8%
C=CCNC(=S)NNc1nc(N2CCCC2)nc(N2CCCC2)n1,?,40µM*,-2%,/,/,/
CCC(O)c1nc2ccccc2n1Cc1cccc(Cl)c1 (configuration not stated),9%[59 µM],/,11%,/,/,/
COc1ccc(S(=O)(=O)Nc2cc3c(cc2NCc2ccccc2)n(C)c(=O)n3C)cc1,16µM*,/,-50%,/,/,/
Cc1cc(COc2ccccc2O)on1,71µM*,3%,-4%,8%,25%,6%
SMILES,G9a inh,Sfp PPTase inh,miR-21 act,KDM4E inh,ALDH1A1 inh,Lamin A splicing
CCOC(=O)c1c(NC(=O)C2C3CCC(O3)C2C(=O)O)sc(C)c1-c1ccc(F)cc1 (configuration not stated),/,4%,4%,?,1%,-4%
CC(=O)N/C(=C\c1ccc(F)cc1)C(=O)NC(C(=O)O)C(C)C (configuration not stated),56µM*,12%,0%,-9%,14%,/
CN(C)CCCN(C(=O)c1ccc(S(=O)(=O)N2CCc3ccccc32)cc1)c1nc2ccc(Cl)cc2s1,?,?,-5%,/,/,/
COc1ccc(-c2ccc(=O)n(CC(=O)Nc3ccccc3C(F)(F)F)n2)cc1,0%[59 µM],/,-19%,/,/,-7%[46 µM]
CCc1nc2ccc(C(=O)NCCCN3CCN(c4ccccc4F)CC3)cc2nc1CC,-8%,2%,12%,/,/,/
Cc1ccc(C)c(Cn2c(=O)n(C(C)C)c(=O)c3oc4ccccc4c32)c1,4%[59 µM],/,-1%,/,/,/
Cc1cccc(NNC(=O)C2CCC2)c1,32µM*,17%,16%,-24%,/,/
Oc1ccc(/C=N/Nc2ccc(Cl)nn2)c(O)c1O,?,10µM*,-2%,/,/,/
CCCn1nc(C(=O)NNC(=O)CSC(C)C(=O)Nc2cc(C)on2)c2ccccc2c1=O (configuration not stated),22µM*,14%,0%,/,/,/
COc1ccc(CNc2ncnc3sccc23)cc1,7%,4%,23%,/,/,/
COc1ccc(N2C(=O)CSC23C(=O)N2CCCc4cccc3c42)cc1 (configuration not stated),-41%,2%,-8%,-4%,11µM*,5%
CC(C)C1CC(CCN)(Cc2ccccc2)CCO1 (configuration not stated),/,?,-5%,7%,-6%,/
COc1ccc(-c2csc(NC(=S)NC(=O)/C=C/c3ccco3)n2)cc1OC,-2%[59 µM],-13%,16%,-10%,-5%,?
Cc1cc(C)nc(N(C#N)Cc2ccccc2Cl)n1,12%,2%,-16%,6%,14µM*,4%
COC(=O)c1ccc(CSc2nc3ccc(C)cc3[nH]2)o1,4.5µM*,17%,-18%,-11%,4%,-1%
Cc1cccc(NC(=O)Cc2coc3ccc4ccccc4c23)n1,?,56µM*,16%,?,-4%,?
COc1ccc(/C=C2\CN(Cc3ccccc3)C/C(=C\c3ccc(OC)c(O)c3)C2=O)cc1O,45µM*,-18%,?,/,/,/
